The text below walks through data of PubChem BioAssay AID1508600 (Functional Genomics Laboratory (NCATS/FGL), 2020).

In all, about 53,000 sequences went through this assay and about 3,700 (7%) were called active. Shown is part of a subset that was picked to be rich in actives. A number with no mark means an inactive call.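 The calls were made as follows: active = gene knockdowns whose robust z-score for IL-1 alpha signal is at least 2 or at most -2, so actives lie on both sides; inactive = the rest.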

The assay is described as follows: Components of the Cytosolic LPS Sensing Pathway: Gene Identification via Genome-wide siRNA Screen.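 Also: robust z of the log signal after scaling to non-targeting control siRNA wells of the plate.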 Conditions: RAW264.7 macrophages, IL-1a HTRF, actives lie on both sides, screened at 100 nM (by protocol), cells primed 5 h with Pam3CSK4 first. A digest of the protocol: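 Cells (RAW264.7, 1×10^4 per well) were transfected with siRNA at 100 nM and cultured 48h at 37 degrees C. Pam3CSK4 was added for 5 hours; LipidA transfection followed for 24 hour. IL-1a was then measured by HTRF.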
As for GCUACUAUCACAUAUGCACTT against Olfr1122, the z-score was -2.09 (active).

For the sequence CCAACGCGCACGGCCGCGCTT against Tmem158, the z-score is -0.359.

For the sequence GGUAUCUACACCAAACUUATT against Klk1b5, the z-score was 0.685.

Turning to GGAGACAUUCACUGUCUUCTT against Ephb4, the z-score was -0.322.

For GGAGCUCUUGGAUAUAAAATT against Eif4enif1, the z-score was 0.223.

Take GGACCUAAACUGUCAGGAGTT against Eif3g: the z-score was 0.15.

As for GGAGUAGCUGUUCUAAUUGTT against Scamp5, the z-score is -1.65.

Regarding GCCUCUUAGUAGAGACAGUTT against Naa80, the z-score is -0.725.

Consider GGACUGAUGGAUCCUUCCATT against Krtcap3, for which the z-score was -2.12 (active).

Take CGUACAAAGGUAGUAUACCTT against Pi4k2a: the z-score was 1.1.

Regarding GUCAUCAAACUAGGUGCUGTT against Olfr584, the z-score is -2.22 (active).

In the case of GGCUAGCUACACAGUCUCATT against Plscr2, the z-score was 0.376.

As to GGUGAAUGUAGUGUUAAAATT against Cyrib, the z-score was -0.204.

On to CGGCCUAACAGCCAGACUUTT against 1700013G24Rik, for which the z-score was 0.9.

Regarding GGACUCAUCUUUAUUAUUCTT against Olfr393, the z-score is -0.324.

As to GCAUAAGGACCCUUUGUCATT against Rasl10b, the z-score was -1.27.

GGAGAUCAGCUGUCUAAUGTT against Tmem237: the z-score was -0.207.

With GAUCGAAGCCUAAGACCGCTT against Cypt3, the z-score was -0.578.

On to GGCGAGUUCAGGAGUUUACTT against Fmnl1, for which the z-score was 2.55 (active).

With CCUGACAUUCUUUAAUCCATT against Synb, the z-score was 0.6.

As for GGACUUGGUGACUUACUUCTT against Smpdl3b, the z-score is -1.42.

For GGAGAUCGAUAUUCGACUATT against 4933434E20Rik, the z-score is -2.48 (active).

As for GGUCCAAGUAAUGAACUCATT against Olfr155, the z-score was -1.19.

GGAUGUUUGGACAAUCUAUTT against Itga4: the z-score is 0.634.

For GCUAGUCUUAUGGACCAGATT against Eaf2, the z-score is -0.764.

Consider GCCUAUUCUAUCGAUAACCTT against Cdh23, for which the z-score is 0.801.

For CCUCUCUACAUCCACUACUTT against Pogz, the z-score was 3 (active).

For the sequence GGAGAACAUGGAGACUAUUTT against Ramp1, the z-score was -0.756.

For GCGGGAGCUUAGCUUUUAUTT against G6pc3, the z-score is 3.33 (active).

Turning to GAUUGGAACUUGUGGAUCUTT against Defb8, the z-score was 0.424.

As to GCAACCUCAUACCAAAGAGTT against Zfyve26, the z-score is 0.211.

Take GGUGCUCAAAGAAUGCAUUTT against Prkar1b: the z-score is 0.367.

For the sequence GGAAAUAGAGGAAAGAGAATT against Rbm17, the z-score is -0.235.

GCGACAAUAUGAGUCACCUTT against Fsd1: the z-score was -2.07 (active).

For GGUGGCCAUCAAGAAGAUATT against Mapk7, the z-score is -0.749.

GCAAAGGUUCUAGUUGAUATT against Cct2: the z-score is -0.585.

GGUGAAUGGCAUGACCAUATT against Asb9: the z-score is 0.49.

Turning to GGAUUAAAGAAAGACAUUGTT against Yme1l1, the z-score was -2.04 (active).

For “GGAAUCACAAGGUAUUUUCTT against Spo11”, the z-score is -0.237.

In the case of UGGUUGUGAUCAACAGAAUTT against Cyp2d12, the z-score is -0.933.

On to CGGCAACCGGCACUAUAAATT against Pnoc, for which the z-score is 0.231.

Turning to CCUACACCUAGAAAUCUAGTT against Gpr3, the z-score was 1.52.

In the case of CCUUCAACAGAUCUAGAGUTT against Rexo1, the z-score was 2.36 (active).

In the case of GCCCUUGAACGGAGAAUAGTT against Brk1, the z-score is -1.59.

For the sequence GGCCAAGUGAUAGAGUUCATT against Crygd, the z-score was 1.22.

Turning to CGCGGCAUAAACAUGUAAATT against Gatc, the z-score is -1.07.

Regarding CCUAUCUUGUCCGGUUUACTT against Cyb5rl, the z-score is 3.99 (active).

Turning to CCUCGAACCAAGAUGUUCATT against Pdzrn3, the z-score is 0.851.

Regarding GGGCAACUAUCUUCAAAAATT against Nxnl2, the z-score is 0.328.

As for GGGAACUCAAAGAAGAGAGTT against Lysmd2, the z-score is 0.515.

“GCCUGAUAGUGGUGGACAGTT against Tmem45a2”: the z-score was 3.29 (active).

In the case of GGAAAACAAGAGGUGAUCUTT against Bfar, the z-score was -1.62.

In the case of CCCUGAAUAAGGCUGAUCUTT against Krt32, the z-score is -0.801.

In the case of GGAUGAGUUUGACAAGCUGTT against Rhou, the z-score is -0.735.

For the sequence GGUCUUUCUUCGAGGAGUCTT against Ccdc33, the z-score was -1.03.

As to GCUGCAUAGAAUGACACGATT against Pip5kl1, the z-score is 0.851.

For GGAACCAGUGCUGCAUUUATT against Defb41, the z-score is -2.05 (active).

Consider GGAGAAAAACUGAGCAGCCTT against Chst12, for which the z-score was -1.72.

On to GGUAAAAAAUGCUUUCAACTT against Olfr1008, for which the z-score was 0.696.

For the sequence GCAUACCUAGGAAAAAACUTT against Ednra, the z-score is 0.524.

Regarding GGACUUAGUACCUGAUAACTT against Rtraf, the z-score was 0.838.

Consider CCCGAACCUGUUGUCUGAATT against Ttc8, for which the z-score was -0.422.

For the sequence GUGGACAUCCUCUCUGUCATT against Tmem54, the z-score is -2.23 (active).

As for GGGAAUUUCCUGAAAUCCUTT against Mettl8, the z-score was -0.167.

As for GGGCAUUGGCAAGAAAAAGTT against Ahdc1, the z-score was -0.543.

Consider GCCGAUGAUACCAAACCGATT against Oser1, for which the z-score was 0.151.

Take GCGAGAGUGAAAACAUCCATT against Fam78b: the z-score is 0.331.

Turning to CCAUCAUGCCCUGUUUGCATT against Cdc42ep3, the z-score is 0.393.
